An excerpt weighted towards active compounds, which were near 10% of everything screened.
NIH3T3 tox: kills NIH 3T3 cells | Potency, µM (top dose mostly 96.7 µM), actives largely listed as inhibitors | NIH 3T3 viability, CellTiter-Glo ATP luminescence, 48-72 h | AID 1345082 | hit rate 4.3% among 94,000; also: nearly all actives have a fitted effect of over 55% in size
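Luminescent ATP readout (CellTiter-Glo, 10 min RT) after 48 or 72 hr compound exposure of NIH 3T3 cells seeded at 400 cells/well in 1536-well format; quantitative HTS.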
NPR1 antag: human Npr1 receptor antagonism. P16066. HEK293 hNpr1 GloSensor cGMP, ANP-stimulated luminescence. Potency, µM (highest dose often 46.3 µM), most hits filed as inhibitors. hit rate 1.6% among 76,000. AID 1347048; calls by dose curve; also: nearly all actives have a fitted effect of over 60% in size
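Compound pre-incubated 30 min at room temperature on GloSensor-loaded HEK293 cells stably carrying hNpr1 and the pGS-40F cGMP biosensor. Stimulation uses hNppA at 0.1 nM final; luminescence is taken at baseline and 20 min post-agonist.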
HEK293 tox: HEK 293 cell cytotoxicity | HEK 293 viability, ATP luminescence (CellTiter-Glo), 48-72 h | Potency, µM (doses to about 115 µM), hits mostly inhibitors | hit rate 6.6% among 94,000 | AID 1345083; also: nearly all actives have a fitted effect of over 60% in size
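CellTiter-Glo luminescence (cellular ATP) was read after 48 or 72 hr of compound exposure at 37 degree Celsius. Cells were HEK 293 plated at 250 cells/well.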
Luciferase inh: Photinus pyralis luciferase inhibition | purified P. pyralis luciferase, luminescence, biochemical | Potency, µM (top dose mostly 115 µM), hits mostly inhibitors | hit rate 2.5% among 76,000 | AID 1347043; also: nearly all actives have a fitted effect of over 65% in size
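FLuc 10nM, D-luciferin 10uM, ATP 10uM, Mg acetate 10mM, Tris acetate pH 7.5, Tween/BSA; cpd qHTS; enzyme added last; CCD luminescence.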
GPT2 inhibitor: GPT2 alanine aminotransferase inhibition; Recombinant GPT2, coupled pyruvate oxidase/HRP Amplex Red fluorescence; Q8TD30; Potency, µM (titrated, usually from 57.7 µM), most hits filed as inhibitors; hit rate 0.25% among 100,000; also: nearly all actives have a fitted effect of over 60% in size
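Fluorescence of coupled pyruvate oxidase/HRP/Amplex Red system (50uM Amplex, 30 min, dark) reports pyruvate formed by GPT2. Enzyme reaction: 10ng/uL GPT2, 2mM L-alanine, 250uM a-KG, 30 min room temperature, pH 7.5; 50uM AOA control.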
Of the large screens only hits and unclear results are named; the others gave an inactive call. Unless noted, calls follow the shape of the dose curve; as a rule, active = well fitted curve in the direction sought with a large enough effect; inconclusive = small, poorly fitted or top-dose-only effect, or another doubt; inactive = no such curve, though single readings can be large; an effect the other way counts as inactive or inconclusive.

O=C1CCN(C(=O)[C@@H](Cc2ccccc2)NC(=O)NCCc2ccccc2)CCOCCN1	none
COc1cc(OCc2ccccc2)ccc1CN1C[C@@H]2CCN[C@@H]2C1	NIH3T3 tox inconclusive, HEK293 tox inconclusive
CC(C)N1C(=O)C2(CCCC2)C1C(=O)N1CCCCC1 (centres undefined)	none
CCCCCC(=O)N1CC[C@@H](CC(=O)NCc2cccnc2)[C@@H](CC)C1	none
CC1(C(=O)NCc2cccc(F)c2)COCc2cnc(Nc3ccccc3)nc21 (centres undefined)	NIH3T3 tox inconclusive, HEK293 tox 89µM
COc1cccc(CCC(=O)N[C@@H]2CN(c3ncccn3)C[C@H]2CO)c1	none
Cc1nn2c(c1-c1ccccc1N1CCCC1)N(C(=O)c1ccc(F)cc1)CCC2	NIH3T3 tox inconclusive, HEK293 tox 71µM
Oc1ccc(-c2nc(C3CC3)nc3c2CN(CC2CCCCC2)CC3)cc1	NIH3T3 tox inconclusive, HEK293 tox 79.4µM
CC(C)c1noc(-c2cn(C3CCN(C(=O)c4ccc5[nH]ccc5c4)CC3)nn2)n1	NIH3T3 tox inconclusive
COCCN1CCC(N2CCN(S(=O)(=O)Cc3cccc(Cl)c3)CC2)C1=O (centres undefined)	none
COc1ccccc1-c1ccc(C(=O)N2CCC(C(=O)NC3CCCC3)CC2)cc1	NIH3T3 tox inconclusive, HEK293 tox 28µM (no result: NPR1 antag, Luciferase inh)
O=C(NCCc1ccccc1F)C1CCN(c2ccnc3ccnn23)CC1	NIH3T3 tox inconclusive, HEK293 tox inconclusive (no result: NPR1 antag, Luciferase inh)
Cc1nn(-c2ccccc2)c2c1C(C(C)C)N(C1CN(C(=O)c3ccccc3)C1)C2=O (centres undefined)	NIH3T3 tox inconclusive, HEK293 tox 45µM (no result: NPR1 antag, Luciferase inh, GPT2 inhibitor)
CCN1c2cc(C(=O)Nc3ccc(C)c(F)c3)ccc2C(=O)N2CCCCC21 (centres undefined)	NIH3T3 tox 28µM, HEK293 tox inconclusive
COc1ccc(C(=O)Nc2ccc([C@H]3OCC(=O)N(C)[C@@H]3CO)cc2)cc1	Luciferase inh 71µM
O=c1[nH]nc(CNCC2(O)CCCNC2)c2ccccc12 (centres undefined)	HEK293 tox inconclusive
Cc1nc(CNC(=O)c2ccc3oc(-c4cccc(F)c4)nc3c2)cs1	HEK293 tox inconclusive, Luciferase inh 32µM
CN(c1ccc(Cl)c(Cl)c1)C1CNC1	NIH3T3 tox 100µM, HEK293 tox 112µM (no result: NPR1 antag, Luciferase inh)
CCc1cccc(OCC(=O)c2ccc3c(c2)N(CC(=O)NCc2ccco2)C(=O)CO3)c1	HEK293 tox inconclusive
O=C(NCc1c[nH]c2ncccc12)c1cncc(Br)c1	none
CCN1c2cc(C(=O)Nc3cc(F)cc(F)c3)ccc2C(=O)N2CCCCC21 (centres undefined)	NIH3T3 tox 28µM, HEK293 tox 35µM
O=c1[nH]c(C2CCCN(Cc3ccc(F)cc3)C2)nn1-c1ccc(Cl)cc1 (centres undefined)	NIH3T3 tox 35.5µM, HEK293 tox 44.7µM
COc1ccc(OCC2CN(Cc3cccs3)[S+](=O)([O-])c3cnccc3O2)cc1 (centres undefined)	HEK293 tox inconclusive (no result: NPR1 antag, Luciferase inh)
CC(C)CCN1CCC(C2CCN(C(=O)c3ccnn3C)C2)CC1 (centres undefined)	none
CN(CC(=O)N1CCC(CCOc2ccccc2F)C1)S(=O)(=O)c1cccs1 (centres undefined)	NIH3T3 tox inconclusive, HEK293 tox 50µM
CC1=NOC2(CCN(C(=O)c3ccccn3)C2)C1 (centres undefined)	none
O=C(CC[C@@H]1CNC(=O)[C@@H]2C[C@H](NCc3ccccn3)CN12)NCc1ccccc1	NIH3T3 tox 56.2µM, HEK293 tox 70.8µM
CN(C)c1ccc(CN2CC[C@H](c3nc4ccc(C(F)(F)F)cc4[nH]3)C2)cc1	NIH3T3 tox 31.6µM, NPR1 antag inconclusive, HEK293 tox 31.6µM
CN1CCN(c2ccc3ncc(Nc4cccc(C(F)(F)F)c4)n3n2)CC1	NIH3T3 tox inconclusive, HEK293 tox 100µM, GPT2 inhibitor inconclusive
O=C(N1CCC2(CC1)CC(Cc1nc(-c3cccnc3)no1)CCO2)C1(c2ccccc2)CC1 (centres undefined)	HEK293 tox inconclusive, GPT2 inhibitor inconclusive
COc1ccc(-n2cc(CN3CCCN(C)CC3)c(-c3cccc(F)c3)n2)cc1	NIH3T3 tox 45µM, HEK293 tox inconclusive
Cc1ccccc1C(=O)N1CCCN(c2ccnc3ccnn23)CC1	NIH3T3 tox inconclusive, HEK293 tox inconclusive (no result: NPR1 antag, Luciferase inh)
CCN1C(=O)CCC2(C(=O)NCCN(C)C3CCCCC3)CCCC=C12 (centres undefined)	NIH3T3 tox inconclusive, HEK293 tox 45µM
c1cnc2nc(-c3c[nH]c4ncccc34)[nH]c2c1	NIH3T3 tox inconclusive, HEK293 tox inconclusive, Luciferase inh 89µM
Cc1cc(C)cc(NC(=O)N2c3ccccc3CC2c2noc(C3CCOCC3)n2)c1 (centres undefined)	Luciferase inh 40µM
O=C(c1ccc2ccccc2c1)N1C[C@@H]2C[C@H](C1)c1ccc(NS(=O)(=O)Cc3ccccc3)c(=O)n1C2	NIH3T3 tox 79.4µM, HEK293 tox inconclusive
O=C(c1ccncc1)N1CCC2(CC1)CC(N1CCCCC1)CCO2 (centres undefined)	none
c1csc(CN2CC[C@H](c3nc4ccccc4[nH]3)C2)c1	NIH3T3 tox 100µM, HEK293 tox inconclusive, Luciferase inh inconclusive
O=C(NC1CCN(c2ccnc3ccnn23)C1)c1ccc(C(F)(F)F)cc1 (centres undefined)	NIH3T3 tox inconclusive, HEK293 tox inconclusive (no result: NPR1 antag, Luciferase inh)
Cc1ccccc1N1CCN(C(=O)c2cc3cn(C4CC4)cc3s2)CC1	NIH3T3 tox inconclusive, HEK293 tox 79.4µM, GPT2 inhibitor inconclusive
O=C(NCc1cccs1)C1CCCN(Cc2cccc(-c3cccs3)c2)C1 (centres undefined)	NIH3T3 tox 40µM, HEK293 tox 45µM (no result: NPR1 antag, Luciferase inh)
COCC(=O)N[C@H]1CC[C@]2(C)CC[C@@H]3[C@H](OC(=O)[C@H]3C)[C@H]2[C@@H]1C	none
CN(Cc1cccc(C(F)(F)F)c1)C(=O)Nc1ccccc1	NIH3T3 tox inconclusive, HEK293 tox inconclusive, Luciferase inh inconclusive
CCCCn1nc(C2CCOC2)nc1-c1cnc(NC)nc1 (centres undefined)	GPT2 inhibitor inconclusive
CCOc1cccc(CNC(=O)C2CCN(c3cnn(CC4CC4)c(=O)c3)C2)c1 (centres undefined)	NIH3T3 tox inconclusive, HEK293 tox inconclusive (no result: NPR1 antag, Luciferase inh)
O[C@@H]1C[C@@H](c2nc(-c3ccccn3)no2)N(Cc2cccs2)C1	HEK293 tox inconclusive, Luciferase inh 35µM
